Measured values: PubChem BioAssay (Tox21)
Records with an inconclusive call do not appear. Calls of active or inactive are those of the source. Unless noted, calls come from the whole dose curve; as a rule, active = well fitted curve in the direction sought with a large enough effect in the repeat runs; inconclusive = weak or mixed curves; inactive = no such curve, though single readings can be large; an effect the other way counts as inactive or inconclusive.

Tests used:
[1] = qHTS assay to identify small molecule antagonists of the TGF-beta/Smad signaling pathway - cell viability counter screen (AID 1346824); note: nearly all actives have a fitted effect of over 50% in size
How it was run: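 SBE-bla HEK 293T cells were plated overnight at 37 C, then given compounds in DMSO plus TGF-beta1 (added as 0.25 ng/mL solution) for 5 hr. After the bla read, CellTiter-Glo was added to the same wells and luminescence read after 30 min at room temperature.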

[2] = qHTS assay to identify small molecule agonists of the TGF-beta/Smad signaling pathway - cell viability counter screen (AID 1346829); note: top concentration of the series differs between compounds; nearly all actives have a fitted effect of over 45% in size
How it was run: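 Same-well cytotoxicity: CellTiter-Glo added after the 2 hr room-temperature beta-lactamase substrate step, luminescence measured 30 min later; cells had 5 hr of compound at 37 C.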

[3] = qHTS assay to identify small molecule agonists of the TGF-beta/Smad signaling pathway (AID 1346859; active = well fitted activation curve with a large enough effect in the signal ratio in the repeat runs, not every such curve was filed as active; the % refers to the signal ratio; note: series mostly up to about 77 µM)
How it was run: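 Each well held 4,000 SBE-bla HEK 293T cells incubated overnight before compound addition; 5 hr later the cleavable FRET substrate went on for 2 hr at room temperature, and fluorescence was read at two emissions.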

[4] = molecular target: Thyrotropin-releasing hormone receptor (Homo sapiens) (UniProt P34981); experiment: qHTS assay to identify small molecule agonists of the thyrotropin-releasing hormone receptor (TRHR) signaling pathway (AID 1346891; calls by dose curve; note: series mostly up to about 58 µM)
How it was run: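 Screening of agonists relied on calcium signalling in HEK293 cells expressing human TRHR: dye loading 2 h at 37 °C preceded compound addition and a 3-min fluorescence time course.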

[5] = Human pregnane X receptor (PXR) small molecule agonists, qHTS cell viability counter screen (AID 1346977); note: nearly all actives have a fitted effect of over 50% in size
How it was run: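 Tox21 qHTS format; PXR-Luc HepG2, 2,000/well, charcoal-stripped FBS 5%. Cpd exposure 24hr. Read: CellTiter-Fluor fluorescence, multiplexed with luciferase.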

[6] = Caspase-3/7 induction in HepG2 cells by small molecules, qHTS assay (AID 1346978); note: nearly all actives have a fitted effect of over 15% in size
How it was run: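 Wild-type HepG2 cells (2,000/well) were settled 5 h at 37 C, 5% CO2, then exposed to compounds in DMSO for 17 h. Caspase-3/7 activity was read by luminescence 30 min after adding Caspase-Glo 3/7 reagent at room temperature.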

[7] = Caspase-3/7 induction in CHO-K1 cells by small molecules, qHTS cell viability counter screen (AID 1346979); note: nearly all actives have a fitted effect of over 35% in size
How it was run: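 CellTiter-Fluor viability check, qHTS format: wild-type CHO-K1, 16hr compound treatment, 1hr reagent incubation, fluorescence read.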

[8] = Caspase-3/7 induction in CHO-K1 cells by small molecules, qHTS assay (AID 1346980); note: nearly all actives have a fitted effect of over 15% in size
How it was run: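 Wild-type cells were seeded at 1,500 per well and settled 5 hr at 37 C, 5% CO2, then exposed to DMSO-dissolved compounds for 17 hr. Caspase-Glo 3/7 reagent was added, and luminescence was read after 30min at room temperature.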

[9] = Caspase-3/7 induction in HepG2 cells by small molecules, qHTS cell viability counter screen (AID 1346981); note: series mostly up to about 92 µM; nearly all actives have a fitted effect of over 30% in size
How it was run: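 CellTiter-Fluor fluorescence measured viability in the same wells used for Caspase-Glo 3/7. HepG2 (wild type) at 2,000 cells/well were pre-incubated 5 hr, dosed, and given reagent at 16 hr, with 1 hr further at 37C.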

[10] = molecular target: Nuclear receptor subfamily 1 group I member 2 (Homo sapiens) (UniProt O75469); experiment: Human pregnane X receptor (PXR) small molecule agonists, qHTS assay (AID 1346982); note: nearly all actives have a fitted effect of over 35% in size
How it was run: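 Agonist mode: luminescence from ONE-Glo after 24 h compound exposure at 37C in HepG2 cells carrying hPXR-responsive CYP3A4 luciferase, plated in charcoal-stripped serum medium 5 h beforehand.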

[11] = molecular target: Cytochrome P450 2D6 (Homo sapiens) (UniProt P10635); experiment: Cytochrome P450 Family 2 Subfamily D Member 6 (CYP2D6) small molecule antagonists: luciferase reporter qHTS assay (AID 1671196); note: series mostly up to about 120 µM; nearly all actives have a fitted effect of over 50% in size
How it was run: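 CYP2D6 activity was followed as luminescence from its luciferin product after a 1 h NADPH-driven reaction at room temperature. Enzyme-substrate mix and compound were pre-incubated for 10 min, and the signal was read 20 min after adding detection reagent.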

[12] = molecular target: Cytochrome P450 2C19 (Homo sapiens) (UniProt P33261); experiment: Cytochrome P450 Family 2 Subfamily C Member 19 (CYP2C19) small molecule antagonists: luciferase reporter qHTS assay (AID 1671197); note: nearly all actives have a fitted effect of over 65% in size; note: potency is the fitted concentration of half-maximal effect; for activity change, negative = inhibition: series mostly up to about 120 µM
How it was run: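 Quantitative high-throughput screen of the Tox21 library using CYP2C19 with proluciferin substrate. Reaction: NADPH regeneration, 37C, 1 h, after 10 min compound preincubation at room temperature. Readout: luminescence.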

[13] = molecular target: Cytochrome P450 2C9 (Homo sapiens) (UniProt P11712); experiment: Cytochrome P450 Family 2 Subfamily C Member 9 (CYP2C9) small molecule antagonists: luciferase reporter qHTS assay (AID 1671198); note: nearly all actives have a fitted effect of over 50% in size; note: potency is the fitted concentration of half-maximal effect; for activity change, negative = inhibition: series mostly up to about 120 µM
How it was run: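 CYP2C9 activity was measured with a P450-Glo proluciferin substrate. Enzyme–substrate mix was held with compound for 10 min at room temperature, then NADPH regeneration solution was added for 1 h at 37C. Luciferin product was read as luminescence.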

[14] = molecular target: Cytochrome P450 1A2 (Homo sapiens) (UniProt P05177); experiment: Cytochrome P450 Family 1 Subfamily A Member 2 (CYP1A2) small molecule antagonists: luciferase reporter qHTS assay (AID 1671199); note: nearly all actives have a fitted effect of over 50% in size; note: potency is the fitted concentration of half-maximal effect; for activity change, negative = inhibition: series mostly up to about 120 µM
How it was run: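 Luminescence from luciferin formed by CYP1A2 from a proluciferin substrate, read 20 min after detection reagent. Compound was pre-incubated 10 min with enzyme-substrate, and reaction started with NADPH regeneration solution for 1 h at room temperature; furafylline control.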

[15] = molecular target: Cytochrome P450 3A4 (Homo sapiens) (UniProt P08684); experiment: Cytochrome P450 Family 3 Subfamily A Member 4 (CYP3A4) small molecule antagonists: luciferase reporter qHTS assay (AID 1671201); note: nearly all actives have a fitted effect of over 50% in size; note: potency is the fitted concentration of half-maximal effect; for activity change, negative = inhibition: series mostly up to about 120 µM
How it was run: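 Proluciferin-to-luciferin conversion by CYP3A4, NADPH-regenerated, 1 h RT; luminescence read as RLU. Ketoconazole as control.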

[16] = molecular target: Voltage-gated inwardly rectifying potassium channel KCNH2 (Homo sapiens) (UniProt Q12809); experiment: Human Ether-a-go-go-Related Gene (hERG) channel small molecule antagonists: fluorescence cell-based qHTS assay (AID 1671200)
How it was run: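 Kinetic two-minute fluorescence traces, sampled at 1 s, were collected following thallium stimulus of U2OS cells (1000 per well) that had been cultured overnight at 37 C and loaded with FluxOR II.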

[17] = molecular target: Thyrotropin-releasing hormone receptor (Homo sapiens) (UniProt P34981); experiment: qHTS assay to identify small molecule antagonists of the thyrotropin-releasing hormone receptor (TRHR) signaling pathway (AID 1346877; active = well fitted inhibition curve with a large enough effect in the repeat runs, not every such curve was filed as active; note: series mostly up to about 51 µM)
How it was run: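 Antagonist mode: after a 5 min room-temperature compound exposure, cells were stimulated with 1 nM (final) TRH. Dye-loaded TRHR-HEK293 cells were used, and calcium-dependent fluorescence was followed for 3 min, with 15-point titrations run in triplicate.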
% is set by controls: 0 for no effect and ±100 for the full control effect.

Chain of Thyrotropin-releasing hormone receptor (Homo sapiens) (P34981 whole entry, looked up): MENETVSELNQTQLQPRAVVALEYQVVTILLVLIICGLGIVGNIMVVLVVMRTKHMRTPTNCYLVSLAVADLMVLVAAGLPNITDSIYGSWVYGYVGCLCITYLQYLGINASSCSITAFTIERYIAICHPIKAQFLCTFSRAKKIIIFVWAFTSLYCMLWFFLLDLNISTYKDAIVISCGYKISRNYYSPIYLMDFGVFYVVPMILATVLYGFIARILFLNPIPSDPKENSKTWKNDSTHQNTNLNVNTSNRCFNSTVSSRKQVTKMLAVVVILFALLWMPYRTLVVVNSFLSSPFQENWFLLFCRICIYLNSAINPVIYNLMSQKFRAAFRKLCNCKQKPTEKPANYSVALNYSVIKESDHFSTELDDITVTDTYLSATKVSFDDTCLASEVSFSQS
Chain of Voltage-gated inwardly rectifying potassium channel KCNH2 (Homo sapiens) (Q12809 whole entry, looked up): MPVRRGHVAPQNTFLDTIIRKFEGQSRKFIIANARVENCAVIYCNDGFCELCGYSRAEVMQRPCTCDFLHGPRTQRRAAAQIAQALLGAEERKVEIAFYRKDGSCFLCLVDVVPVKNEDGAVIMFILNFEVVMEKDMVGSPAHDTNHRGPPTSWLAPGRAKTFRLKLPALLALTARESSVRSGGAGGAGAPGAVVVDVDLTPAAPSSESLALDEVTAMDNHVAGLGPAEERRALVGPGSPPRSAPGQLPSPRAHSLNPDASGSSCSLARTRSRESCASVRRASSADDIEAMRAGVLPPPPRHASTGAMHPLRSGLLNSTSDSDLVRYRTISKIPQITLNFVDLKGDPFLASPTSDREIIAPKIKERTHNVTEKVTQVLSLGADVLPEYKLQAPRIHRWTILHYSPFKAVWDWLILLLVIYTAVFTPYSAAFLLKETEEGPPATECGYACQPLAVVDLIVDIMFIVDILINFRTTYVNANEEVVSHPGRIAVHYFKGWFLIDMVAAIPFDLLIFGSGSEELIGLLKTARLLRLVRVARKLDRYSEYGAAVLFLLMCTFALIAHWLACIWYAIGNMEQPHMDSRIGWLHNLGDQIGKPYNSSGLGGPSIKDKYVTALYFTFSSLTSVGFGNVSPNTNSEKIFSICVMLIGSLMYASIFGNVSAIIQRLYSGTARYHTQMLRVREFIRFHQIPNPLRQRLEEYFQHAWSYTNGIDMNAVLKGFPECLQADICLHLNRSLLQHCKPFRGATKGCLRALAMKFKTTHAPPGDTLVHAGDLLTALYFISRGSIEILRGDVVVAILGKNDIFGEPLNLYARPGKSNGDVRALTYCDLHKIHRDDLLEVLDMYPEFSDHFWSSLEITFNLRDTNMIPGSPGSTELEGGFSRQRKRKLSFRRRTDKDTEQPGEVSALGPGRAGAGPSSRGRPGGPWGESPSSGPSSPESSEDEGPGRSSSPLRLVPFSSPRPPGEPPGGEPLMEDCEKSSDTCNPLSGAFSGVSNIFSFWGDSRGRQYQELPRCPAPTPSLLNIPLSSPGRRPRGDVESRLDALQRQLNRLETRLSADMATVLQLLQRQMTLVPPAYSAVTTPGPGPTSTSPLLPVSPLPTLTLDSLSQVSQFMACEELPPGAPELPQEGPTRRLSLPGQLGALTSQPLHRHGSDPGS
Chain of Cytochrome P450 2C19 (Homo sapiens) (P33261 whole entry, looked up): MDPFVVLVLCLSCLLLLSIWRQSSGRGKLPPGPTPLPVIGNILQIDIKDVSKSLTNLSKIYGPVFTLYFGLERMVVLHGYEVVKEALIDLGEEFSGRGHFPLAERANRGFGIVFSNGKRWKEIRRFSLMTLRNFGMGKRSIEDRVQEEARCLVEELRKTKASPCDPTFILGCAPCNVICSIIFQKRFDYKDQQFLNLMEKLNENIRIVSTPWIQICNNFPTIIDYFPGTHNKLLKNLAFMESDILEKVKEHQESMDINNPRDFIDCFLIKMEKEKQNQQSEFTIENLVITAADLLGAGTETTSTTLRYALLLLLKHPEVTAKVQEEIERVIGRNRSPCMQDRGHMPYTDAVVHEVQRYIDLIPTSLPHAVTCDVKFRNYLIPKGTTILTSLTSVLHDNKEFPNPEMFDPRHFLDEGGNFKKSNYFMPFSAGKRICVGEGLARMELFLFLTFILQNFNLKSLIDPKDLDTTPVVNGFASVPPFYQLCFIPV
Chain of Nuclear receptor subfamily 1 group I member 2 (Homo sapiens) (O75469 whole entry, looked up): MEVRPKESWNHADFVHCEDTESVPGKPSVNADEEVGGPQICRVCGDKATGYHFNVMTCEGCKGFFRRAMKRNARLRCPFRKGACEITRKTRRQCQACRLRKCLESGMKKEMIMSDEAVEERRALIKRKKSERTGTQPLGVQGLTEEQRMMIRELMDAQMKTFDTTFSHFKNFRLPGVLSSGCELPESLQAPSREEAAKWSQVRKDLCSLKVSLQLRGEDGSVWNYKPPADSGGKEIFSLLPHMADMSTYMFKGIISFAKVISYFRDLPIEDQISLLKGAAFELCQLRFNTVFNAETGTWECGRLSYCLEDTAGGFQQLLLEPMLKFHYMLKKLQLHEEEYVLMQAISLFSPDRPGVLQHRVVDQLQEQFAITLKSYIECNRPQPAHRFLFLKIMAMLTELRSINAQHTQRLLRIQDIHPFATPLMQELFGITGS
Chain of Cytochrome P450 3A4 (Homo sapiens) (P08684 whole entry, looked up): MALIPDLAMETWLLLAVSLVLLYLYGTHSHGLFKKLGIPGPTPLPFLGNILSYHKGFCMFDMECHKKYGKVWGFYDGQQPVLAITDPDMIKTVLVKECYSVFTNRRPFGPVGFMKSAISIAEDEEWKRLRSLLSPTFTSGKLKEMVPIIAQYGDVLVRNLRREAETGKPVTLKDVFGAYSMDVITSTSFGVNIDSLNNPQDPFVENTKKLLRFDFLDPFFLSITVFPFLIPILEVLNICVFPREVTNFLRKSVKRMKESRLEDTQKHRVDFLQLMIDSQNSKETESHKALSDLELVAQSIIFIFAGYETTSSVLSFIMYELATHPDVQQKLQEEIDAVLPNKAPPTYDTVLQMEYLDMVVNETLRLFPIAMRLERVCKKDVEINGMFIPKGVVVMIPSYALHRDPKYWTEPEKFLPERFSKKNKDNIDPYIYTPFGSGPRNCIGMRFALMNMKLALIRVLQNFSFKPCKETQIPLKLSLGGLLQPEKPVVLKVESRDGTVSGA
Chain of Cytochrome P450 2D6 (Homo sapiens) (P10635 whole entry, looked up): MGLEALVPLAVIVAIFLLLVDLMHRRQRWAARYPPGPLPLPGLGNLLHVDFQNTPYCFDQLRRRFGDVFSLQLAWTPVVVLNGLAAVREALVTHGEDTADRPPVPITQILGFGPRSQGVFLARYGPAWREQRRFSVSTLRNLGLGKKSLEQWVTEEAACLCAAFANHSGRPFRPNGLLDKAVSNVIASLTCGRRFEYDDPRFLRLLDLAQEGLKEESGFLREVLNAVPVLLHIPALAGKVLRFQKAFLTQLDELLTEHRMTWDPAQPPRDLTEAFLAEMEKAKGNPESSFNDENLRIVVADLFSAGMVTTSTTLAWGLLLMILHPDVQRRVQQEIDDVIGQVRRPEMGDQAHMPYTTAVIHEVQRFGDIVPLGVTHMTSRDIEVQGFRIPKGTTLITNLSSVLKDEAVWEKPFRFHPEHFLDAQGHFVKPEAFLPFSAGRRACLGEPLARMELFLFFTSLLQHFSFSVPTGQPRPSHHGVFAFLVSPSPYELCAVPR
Chain of Cytochrome P450 1A2 (Homo sapiens) (P05177 whole entry, looked up): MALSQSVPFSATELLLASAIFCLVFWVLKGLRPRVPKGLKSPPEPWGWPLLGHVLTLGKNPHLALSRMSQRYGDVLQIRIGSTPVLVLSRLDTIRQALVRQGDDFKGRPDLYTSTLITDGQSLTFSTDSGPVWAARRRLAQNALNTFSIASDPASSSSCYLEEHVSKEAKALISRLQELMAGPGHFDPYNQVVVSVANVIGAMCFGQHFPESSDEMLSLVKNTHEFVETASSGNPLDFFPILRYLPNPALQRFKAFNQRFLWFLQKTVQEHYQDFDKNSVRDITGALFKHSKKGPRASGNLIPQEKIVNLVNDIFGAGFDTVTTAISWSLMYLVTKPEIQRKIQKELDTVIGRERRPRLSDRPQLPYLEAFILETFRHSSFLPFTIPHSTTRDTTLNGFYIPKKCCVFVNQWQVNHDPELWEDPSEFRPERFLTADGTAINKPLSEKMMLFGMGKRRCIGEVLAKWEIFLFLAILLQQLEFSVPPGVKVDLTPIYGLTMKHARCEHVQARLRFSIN
Chain of Cytochrome P450 2C9 (Homo sapiens) (P11712 whole entry, looked up): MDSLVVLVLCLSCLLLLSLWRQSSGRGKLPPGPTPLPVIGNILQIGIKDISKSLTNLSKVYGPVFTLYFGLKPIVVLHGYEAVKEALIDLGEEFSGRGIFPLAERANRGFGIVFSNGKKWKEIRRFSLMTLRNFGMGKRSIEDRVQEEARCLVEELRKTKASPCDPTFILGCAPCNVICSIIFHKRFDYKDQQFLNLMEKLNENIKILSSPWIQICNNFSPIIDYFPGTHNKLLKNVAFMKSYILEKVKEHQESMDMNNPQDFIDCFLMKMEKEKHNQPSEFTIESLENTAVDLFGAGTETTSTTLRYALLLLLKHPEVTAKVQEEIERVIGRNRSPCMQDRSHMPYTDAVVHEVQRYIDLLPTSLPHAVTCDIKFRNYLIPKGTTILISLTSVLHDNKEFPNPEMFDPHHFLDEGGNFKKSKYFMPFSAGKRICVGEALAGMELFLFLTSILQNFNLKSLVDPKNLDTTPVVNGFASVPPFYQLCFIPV

CCCCCCCCCCCCCCCCCCOCCO
active: Potency [14] 7.12 µM
inactive: viability change, negative = cytotoxic [1] -1.95% [at 15.8 µM] | activity change, negative = cytotoxicity [2] -6.94% [at 15.8 µM] | activation [3] -0.657% [at 15.8 µM] | activation [4] -0.279% [at 11.8 µM] | activity change, negative = cytotoxicity [5] 5.85% [at 19 µM] | caspase activation [6] 0.0407% [at 19 µM] | activity change, negative = cytotoxicity [7] -0.155% [at 19 µM] | caspase-3/7 activation [8] -1.25% [at 19 µM] | activity change, negative = cytotoxicity [9] 7.52% [at 19 µM] | activation [10] 0.259% [at 19 µM] | activity change, negative = inhibition [11] -7.3% [at 23.6 µM] | activity change, negative = inhibition [12] 7.26% [at 23.6 µM] | activity change, negative = inhibition [13] -10.3% [at 23.6 µM] | activity change, negative = inhibition [15] 11.9% [at 23.6 µM]

CCO
inactive: outcome [1] | outcome [2] | outcome [3] | outcome [4] | outcome [5] | outcome [6] | Potency [7] | outcome [8] | outcome [9] | Potency [10] | Potency [11] | Potency [12] | Potency [13] | Potency [16] | Potency [15]

CC(O)CC(C)O (configuration not stated)
inactive: outcome [1] | outcome [2] | outcome [3] | outcome [4] | outcome [5] | Potency [7] | outcome [8] | outcome [9] | Potency [10] | Potency [11] | Potency [12] | Potency [16] | Potency [15]

CC(C)OC(=O)CCC(=O)OC(C)C
inactive: outcome [1] | outcome [2] | outcome [3] | outcome [4] | outcome [5] | Potency [7] | outcome [8] | outcome [9] | Potency [10] | Potency [11] | Potency [12] | Potency [13] | Potency [14] | Potency [16] | Potency [15]

O=C1NC(c2ccccc2)(c2ccccc2)C(=O)N1COP(=O)(O)O
inactive: outcome [1] | outcome [2] | outcome [3] | outcome [17] | outcome [4] | outcome [5] | Potency [7] | outcome [9] | Potency [10] | Potency [11] | Potency [12] | Potency [13] | Potency [14] | Potency [16] | Potency [15]

CC(=O)CCC1=C(C)CCCC1(C)C
active: Potency [12] 35.6 µM | Potency [13] 31.7 µM | Potency [14] 39.9 µM | Potency [15] 10 µM
inactive: outcome [1] | outcome [2] | outcome [3] | outcome [17] | outcome [4] | outcome [5] | Potency [7] | Potency [10] | Potency [11] | Potency [16]
